In article PMC12548414:
Screen size: about 1,600 compounds; about 20 (1%) showed an effect of 50% or more. Shown is part of a subset that was picked to be rich in strong results.

Each compound was assayed on T1, E. coli pLC1021 (luc-trpAt trans-translation reporter). Conditions: reporter signal, KKL-35 = 100%; rise means trans-translation inhibition; 2 h, 20 µM.
T1 construct: pLC1021 luc-trpAt reporter strain
Parameters: species or system Escherichia coli pLC1021; luc-trpAt non-stop luciferase reporter; luminescence rises when trans-translation is inhibited; normalized to KKL-35 and DMSO
Protocol: The luciferase screen was performed as previously described ([16]). […] 48 µL of cells was transferred to white 96-well plates, and 2 µL DMSO or 20 µM compound, or 20 µM KKL-35 was added. Plates were sealed with adhesive film, vortexed gently to mix, and incubated at room temperature for 2 h. 50 µL Bright-Glo reagent (Promega, Madison, WI) was added to each well, and the plates were sealed with adhesive film, vortexed vigorously, and incubated for an additional 10 min at room temperature. Luminescence was measured at 560 nm using a SpectraMax i3 microplate reader and readings for each plate were normalized to the average of three KKL-35-treated wells (positive control) and three DMSO-treated wells (negative control) within the plate to correct for plate-to-plate and day-to-day variations. Results from at least two biological repeats were averaged, and GraphPad Prism was used to plot the data. We screened a library of 1,601 anti-tubercular small molecules for their ability to inhibit trans-translation using a luciferase reporter in Escherichia coli. In this luc-trpAt reporter, the firefly luciferase gene has a trpA transcriptional terminator before the stop codon, such that luciferase is translated from a non-stop mRNA ([16]). When trans-translation is active, the luciferase will be tagged and degraded, but when trans-translation is inhibited, active luciferase will accumulate, resulting in a luminescent signal when luciferin is added. Luciferase activity was measured after growth in the presence of compounds from the library at 20 µM, using the known trans-translation inhibitor KKL-35 as a positive control (Fig. 1A) ([16], [17]). Compounds with activity one standard deviation above the median were scored as positive (Fig. S1 and Table S1).

| SMILES | % activation |
| --- | --- |
| Cc1ccc(-n2cc(CN(C)Cc3cc(C)[nH]n3)c(-c3ccc(F)cc3)n2)cc1 [KKL-0319] | 0% |
| COc1ccc(N=c2cc(-c3ccc(O)cc3)oc3ccccc23)cc1 [KKL-0846] | 0% |
| N#Cc1cc(Oc2ccc(OCc3ccccc3)cc2)c([N+](=O)[O-])cc1C#N [KKL-0738] | 5% |
| O=C(Nc1ccc(-c2nc3ccccc3c(=O)o2)cc1)c1ccccc1I [KKL-1501] | 2% |
| CCC(C)NCCCOc1ccc(Cl)c2ccccc12 (stereo not shown) [KKL-1428] | 0% |
| NC1CCc2nc(-c3cccnc3)nc(Nc3cccc(C(F)(F)F)c3)c2C1 (stereo not shown) [KKL-0530] | 124% |
| NC1CCc2nc(-c3ccncc3)nc(Nc3ccc(Cl)cc3)c2C1 (stereo not shown) [KKL-0326] | 797% |
| COC(=O)COc1ccc2c(=O)c(-c3ccccc3Cl)c(C)oc2c1 [KKL-0748] | 0% |
| OC(CN1CCC(O)(c2ccc(F)cc2)CC1)c1ccc(-c2ccccc2)cc1 (stereo not shown) [KKL-0933] | 0% |
| Cc1cc(Cl)ccc1NC(=O)CCc1ccc(S(=O)(=O)NC(C)C)cc1 [KKL-1581] | 0% |
| N#Cc1cc2c(ccc3ccccc32)oc1=O [KKL-1386] | 0% |
| Cc1ccc(-n2cc(CNC(C)c3csc(C)n3)c(-c3cccc(C)c3)n2)cc1 (stereo not shown) [KKL-0500] | 0% |
| Cc1ccc(-c2cc(C(=O)N3CCCC(N4CCN(c5ccccc5C)CC4)C3)[nH]n2)s1 (stereo not shown) [KKL-0485] | 0% |
| FC(F)(F)c1cccc(-n2cc(-c3ccccc3)c3c(NCc4cccnc4)ncnc32)c1 [KKL-1573] | 0% |
| CSc1nccc(N2CCCC(CCC(=O)NCc3ccc(F)c(F)c3)C2)n1 (stereo not shown) [KKL-0346] | 0% |
| CC(=O)NC(=S)NNC(=O)c1ccc(C)c(Br)c1 [KKL-0065] | 186% |
| Cc1nc(-c2ccccc2Br)cc([C@H]2CN3CC[C@H]2C[C@@H]3CNC(=O)c2ccc(C(C)(C)C)cc2)n1 [KKL-1598] | 0% |
| COc1ccc2[nH]c(CNCCc3nc4cc(Cl)ccc4[nH]3)cc2c1 [KKL-1215] | 0% |
| FC(F)(F)c1nnc2ccc(Sc3nnc(-c4ccco4)o3)nn12 [KKL-1754] | 1% |
| O=C(Oc1cccc2cccnc12)C(Cc1ccccc1)N1C(=O)C2C3CCC(C3)C2C1=O (stereo not shown) [KKL-1364] | 9% |
| CSCCC(=O)N1CCCC(C(=O)Nc2cccc(-c3cccc(C)c3)c2)C1 (stereo not shown) [KKL-0499] | 0% |
| COc1ccc(Nc2nc(NC3CCNC3)nc3cc[nH]c(=O)c23)cc1CC(=O)c1ccccc1 (stereo not shown) [KKL-1883] | 335% |

| SMILES | % activation |
| --- | --- |
| O=C(COc1cccc(F)c1)Nc1nc(-c2ccccn2)cs1 [KKL-1787] | 5% |
| COc1ccc(-c2cncc(-c3cc(N4CCN(CCO)CC4)nc(-c4ccccc4)n3)c2)cc1 [KKL-1682] | 0% |
| O=C(CN1CCN(Cc2ccccc2)CC1)Nc1ccc([N+](=O)[O-])cc1C(=O)c1ccccc1 [KKL-1480] | 0% |
| c1ccc(-c2nc3c(c(N4CCN(Cc5cc6ccccc6[nH]5)CC4)n2)CCC3)cc1 [KKL-0483] | 0% |
| Cc1ccc(C(=O)Oc2ccc(Cl)c3cccnc23)cc1[N+](=O)[O-] [KKL-1383] | 0% |
| Cc1nn2c(O)cc(C(C)(C)C)nc2c1-c1ccccc1 [KKL-0891] | 17% |
| O=C(Nc1cccc(Cl)c1)Nc1ccccc1OC(F)(F)C(F)F [KKL-0431] | 21% |
| NC1CCc2nc(-c3cccnc3)nc(Nc3ccc(Cl)cc3)c2C1 (stereo not shown) [KKL-0540] | 119% |
| Cc1ccc(-c2csc(-c3ccncc3)n2)cc1C [KKL-0956] | 0% |
| COc1ccc(CCN=C(S)N2CCN(C/C=C/c3ccccc3)CC2)cc1OC [KKL-1528] | 2% |
| CCN1CCN(c2cc3c(cc2F)c(=O)c(C(=O)O)cn3C2CC2)CC1 [KKL-0903] | 6% |
| COc1ccc(CNCc2cn(-c3cccc(F)c3)nc2-c2ccc(C)o2)cc1 [KKL-0321] | 0% |
| CCn1cc(C(=O)O)c(=O)c2cc(F)c(N3CCNCC3)cc21 [KKL-0831] | 56% |
| CCC(Sc1nc2ccccc2o1)C(=O)Nc1nnc(C)s1 (stereo not shown) [KKL-1356] | 2% |
| Cc1cc([N+](=O)[O-])ccc1NC(=O)CN1C2CCC1CC(NC(=O)NC13CC4CC(CC(C4)C1)C3)C2 (stereo not shown) [KKL-1619] | 0% |
| CCCN=C1C(=O)c2ccccc2C(O)=C1N(C(C)=O)c1cccc(F)c1 [KKL-0978] | 0% |
| Nc1cccnc1Nc1ccc(C(F)(F)F)cc1 [KKL-1711] | 4% |
| CCC1CCCCN1C(=O)COC(=O)c1cc2ccccc2cc1O (stereo not shown) [KKL-0823] | 0% |
| CCCOC(=O)c1ccc(NC(=S)NC(=O)c2ccc(Cl)cc2)cc1 [KKL-0761] | 3% |
| Cc1c(C(=O)Oc2cccc3cccnc23)cccc1[N+](=O)[O-] [KKL-0952] | 8% |
| CCCc1ccc2oc(C(=O)NCCc3ccc(O)cc3)c(C)c2c1 [KKL-1185] | 2% |
| CN(Cc1ccc(Cl)cc1)C(=O)CCc1nc2ccccc2oc1=O [KKL-1749] | 0% |

| SMILES | % activation |
| --- | --- |
| Cc1ccc2[nH]c(C3CCCNC3)c(-c3ccncc3)c2c1 (stereo not shown) [KKL-1820] | 14% |
| CCC(C)c1ccc(O)c(NC(=S)NC(=O)c2cncc(Br)c2)c1 (stereo not shown) [KKL-0711] | 3% |
| CCCCc1cccc(C(=O)Nc2nnc(S(=O)(=O)CCCC)s2)n1 [KKL-1853] | 6% |
| O=C(Oc1c(Cl)cc(Cl)c2cccnc12)c1ccco1 [KKL-1639] | 0% |
| COC(=O)[C@@H](NC(=O)c1cc(COc2c(F)cccc2F)on1)c1ccccc1 [KKL-0496] | 8% |
| CCOc1ccc2nc(NC(=O)c3ccccn3)sc2c1 [KKL-0810] | 0% |
| O=C(Nc1ccc(F)cc1)NC1CCCCCCC1 [KKL-1335] | 0% |
| CCC(C)c1ccc(O)c(NC(=S)NC(=O)c2ccc(-c3ccc(Cl)cc3)o2)c1 (stereo not shown) [KKL-0745] | 0% |
| COC(=O)COc1ccc(NC(=O)c2ccccc2Br)cc1 [KKL-1572] | 0% |
| CN(C)c1ccc(N=Nc2nc3ccccc3n2C)cc1 [KKL-1056] | 0% |
| Cc1ccc(Nc2c(-c3ccccn3)nc3ccc(C)cn23)cc1 [KKL-1199] | 4% |
| Cc1[nH]c2ccccc2c1/C=C1\SC(=N)N(c2nccs2)C1=O [KKL-1143] | 6% |
| Cc1ccccc1OCCCON1C(=N)N=C(N)NC1(C)C [KKL-1698] | 11% |
| CCn1cc(C(=O)O)c(=O)c2cc(F)c(N3CCN(C(S)=Nc4cc(C(F)(F)F)ccc4Cl)CC3)cc21 [KKL-1476] | 5% |
| COc1ccccc1N1C(=O)c2cccc3cc([N+](=O)[O-])cc(c23)C1=O [KKL-1508] | 0% |
| CCCCCn1c(=O)c(C(=O)Nc2nc3ccccc3[nH]2)c(O)c2ccccc21 [KKL-1004] | 7% |
| CCOc1ccc(NC(=O)CSc2nc3ccc([N+](=O)[O-])cc3s2)cc1 [KKL-1417] | 0% |
| Fc1cccc(Oc2cc(C3CCCNC3)nc(-c3ccncc3)n2)c1 (stereo not shown) [KKL-1670] | 3% |
| Oc1cccc2ccc(/C=C/c3cccc(F)c3)nc12 [KKL-1464] | 18% |
| Cc1ccc(NCCC(=O)c2ccc([N+](=O)[O-])cc2)cc1C [KKL-0401] | 14% |
| CCN(CC)c1ccc(NC(S)=NCCc2ccc(OC)c(OC)c2)cc1 [KKL-1550] | 0% |
| O=C(Nc1ccc2c(c1)OCCO2)c1cccc2nc3ccccc3nc12 [KKL-0843] | 0% |

| SMILES | % activation |
| --- | --- |
| O=C(CNCCN1CCOCC1)Nc1sc2c(c1C(=O)Nc1ccccc1)CCC2 [KKL-1074] | 2% |
| c1ccc(CCNc2ccnc3cc4ccccc4cc23)cc1 [KKL-1051] | 0% |
| c1ccc(-c2nn(-c3ccccc3)cc2CNC2CCCc3c2cnn3-c2ccccn2)cc1 (stereo not shown) [KKL-1169] | 0% |
| c1cnc2c(c1)ccc1cccnc12 [KKL-0825] | 8% |
| CC(C)(C)c1cc(Cl)c(O)c(NC(=S)NC(=O)c2cccc3ccccc23)c1 [KKL-0905] | 0% |
| Cc1ccc(Cl)cc1N=C1C=C(NS(=O)(=O)c2cccs2)c2ccccc2C1=O [KKL-1115] | 0% |
| Clc1nnc(N2CCCC2)c2ccccc12 [KKL-1738] | 0% |
| CN(CCn1ccnc1)Cc1cn(Cc2ccccc2)nc1-c1cc2ccccc2o1 [KKL-0649] | 0% |
| COC(=O)[C@@H]1Cc2c([nH]c3ccccc23)[C@H]2C[C@@H](NC(C)C)C[C@@H](c3cccc(Cl)c3)N21 [KKL-1594] | 1% |
| Cc1nc(C2CCNCC2)ncc1-c1nc(N2CCCCCC2)ncc1-c1ccc(F)cc1 [KKL-0335] | 0% |
| CN1CCN(c2ccc(NC(=S)NC(=O)c3ccc(-c4cccc(Cl)c4)o3)cc2)CC1 [KKL-0357] | 18% |
| Cc1ccc(C(=O)NCCC2=CCCCC2)cc1Br [KKL-1393] | 0% |
| COc1ccccc1CN1CCCCC1C(=O)Nc1ccc(-n2cccn2)cc1 (stereo not shown) [KKL-0494] | 3% |
| CN(CC1Cc2ccccc2CN1C)C(=O)c1cc(COc2cncc(Cl)c2)on1 (stereo not shown) [KKL-1186] | 0% |
| CCOC(=O)c1ccc(NC(S)=Nc2ccc(Oc3ccccc3)cc2)cc1 [KKL-1317] | 0% |
| CC12CC3CC(C)(C1)CC(CNCc1ccccc1O)(C3)C2 [KKL-1484] | 3% |
| CN1CCN(c2cc(-c3ccc(F)cc3)nc(-c3ccncc3)n2)CC1 [KKL-1844] | 0% |
| O=C(Cc1ccc(F)cc1)Nc1nc(-c2ccccn2)cs1 [KKL-1688] | 13% |
| CCOC(=O)c1ccc(NC(=O)c2ccc(C)s2)cc1 [KKL-0584] | 0% |
| CC1CCc2sc3ncnc(NCCc4ccccc4)c3c2C1 (stereo not shown) [KKL-0868] | 2% |
| CC(C)(C)C(=O)CC1(O)Oc2ccccc2N=C1C=C(O)C(C)(C)C (stereo not shown) [KKL-1740] | 6% |
| Clc1cc(Br)ccc1OCCCCn1ccnc1 [KKL-1286] | 0% |
